Consider 14 molecules from PubChem BioAssay.

A short description of assay [1]: inhibitors of TNFa-induced NFkB p65 translocation, primary screen, imaging, HUVEC, MLSMR starter and 10KST1 sets (AID 438;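 active means inhibition above 20% together with a positive visual image hit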;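 further: compound added about 3h40 before a 20 min TNFalpha stimulation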;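 on inhibition: signal is the nuclear over cytoplasmic p65 intensity ratio per well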). Conditions: HUVEC TNFa-induced p65 nuclear translocation; cell count: measured here: nuclei count (cytotoxicity indicator), at 2.08 µM; inhibition: at 2 µM, stronger effect = higher value, 0% TNFa-plus-vehicle, 100% no-TNFa wells.
Assay [2] can be described thus: inhibitors of mutant huntingtin aggregation, primary screen, imaging, exon1htt(103Q)mCFP cells, high-content imaging (AID 483;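 active means visual image review flags a hit and inhibition of aggregation exceeds 20%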;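 further: compound exposure lasted 3 days before fixation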;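 on nuclei count: percent of the per-plate median nuclei count of sample wells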). Conditions: exon1htt(103Q)mCFP cell line, aggregate imaging, at 2 µM; inhibition of aggregation: stronger effect = higher value; nuclei count: measured here: cell count, toxicity.
Assay [3] can be described thus: inhibitors of E-selectin induction by TNFa, primary screen, imaging, HUVEC, immunofluorescence, MLSMR starter and 10KST1 sets (AID 487;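 active means visually confirmed hit in the image check and inhibition above 20%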;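 on inhibition: signal is fraction of cell area covered by stained E-selectin grains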;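 on nuclei count: 100% = median nuclei count of all wells on the same plate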). Conditions: HUVEC TNFalpha-induced E-selectin immunofluorescence imaging, at 2 µM; inhibition: stronger effect = higher value; nuclei count: measured here: cell number, toxicity.
The target of assay [4] is Voltage-gated potassium channel subunit beta-2 (Rattus norvegicus) (UniProt P62483). Description: KvBeta enzyme negative modulators, primary screen, biochemical, NADPH fluorescence (AID 622;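 active means fluorescence slope higher than the sample average by over 3 SD, cut at about -0.22 in these data, passing the limit was not always enough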;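 further: slope of raw intensity against log time taken from 70 to 1610 s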). The following applies: recombinant KvBeta, 4-cyanobenzaldehyde reduction, at 10 µM, stronger effect = higher value.
The target is the same in assay [5]. Description: KvBeta positive modulators, primary screen, biochemical, NADPH fluorescence (AID 623;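 active means NADPH fluorescence slope more negative than the mean of all samples by about 3 SD, 99.7% confidence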;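 further: fluorescence intensity change per second fitted from 20 to 320 s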). The following applies: Recombinant KvBeta, NADPH fluorescence decrease slope, 10 min; at 10 µM; stronger effect = lower value.
Assay [6] has as its target Alpha-2C adrenergic receptor (Homo sapiens) (UniProt P18825). Description: modulators of alpha2C/GIRK thallium flux, primary screen, cell-based, HEK293 alpha2C/GIRK1/2 (AID 624;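 active means fluorescence slope after compound addition differing from the mean of all screened samples at 99.7% confidence, in either direction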;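 further: slope of fluorescence ratio to pre-addition baseline per second over 15 to 24 s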). The following applies: thallium flux BTC fluorescence, at 10 µM, actives lie on both sides.
Assay [7] is described as follows: inhibitors of Sendai virus-induced IRF3 signaling, primary screen, TLR/RLR signaling modifier project, cell-based, Sendai virus stimulus, luciferase, 10K MLSCN set (AID 602276;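 active means inhibition at or above 50% at 10 µM; inactive means inhibition below 50%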;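 further: firefly luciferase from ISG56 promoter only with Renilla not read in this screen; 0% = Sendai virus plus DMSO and 100% = medium plus DMSO without virus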). Conditions: HEK293 RL24 IRF3 luciferase reporter, at 10 µM, stronger effect = higher value.
Assay [8] is described as follows: inhibitors of poly I:C-induced TLR3 signaling, primary screen, cell-based, poly I:C stimulus, luciferase, 10K MLSCN set (AID 602277). The following applies: HEK293-TLR3 RL24 IRF3 luciferase reporter, at 10 µM, stronger effect = higher value. (Reporter assays use an easily measured gene product as a stand-in for the process of interest.)

Active and inactive are the calls of the source.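 How the source made its calls, unless noted: active means inhibition of the reporter signal at or above 50%; inactive means inhibition below 50%.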

Chain of Alpha-2C adrenergic receptor (Homo sapiens) (P18825 whole entry, looked up): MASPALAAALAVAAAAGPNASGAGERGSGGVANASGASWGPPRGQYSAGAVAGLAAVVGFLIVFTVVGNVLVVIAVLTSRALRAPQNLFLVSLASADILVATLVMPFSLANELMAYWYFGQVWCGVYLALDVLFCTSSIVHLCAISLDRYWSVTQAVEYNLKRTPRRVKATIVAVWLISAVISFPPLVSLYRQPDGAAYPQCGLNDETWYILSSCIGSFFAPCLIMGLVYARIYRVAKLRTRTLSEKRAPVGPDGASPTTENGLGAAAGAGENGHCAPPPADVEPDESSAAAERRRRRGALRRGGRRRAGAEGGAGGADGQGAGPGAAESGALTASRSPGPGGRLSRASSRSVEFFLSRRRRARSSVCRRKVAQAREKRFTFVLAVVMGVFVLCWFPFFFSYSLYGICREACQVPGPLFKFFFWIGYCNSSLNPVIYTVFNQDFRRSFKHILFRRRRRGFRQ
Chain of Voltage-gated potassium channel subunit beta-2 (Rattus norvegicus) (P62483 whole entry, looked up): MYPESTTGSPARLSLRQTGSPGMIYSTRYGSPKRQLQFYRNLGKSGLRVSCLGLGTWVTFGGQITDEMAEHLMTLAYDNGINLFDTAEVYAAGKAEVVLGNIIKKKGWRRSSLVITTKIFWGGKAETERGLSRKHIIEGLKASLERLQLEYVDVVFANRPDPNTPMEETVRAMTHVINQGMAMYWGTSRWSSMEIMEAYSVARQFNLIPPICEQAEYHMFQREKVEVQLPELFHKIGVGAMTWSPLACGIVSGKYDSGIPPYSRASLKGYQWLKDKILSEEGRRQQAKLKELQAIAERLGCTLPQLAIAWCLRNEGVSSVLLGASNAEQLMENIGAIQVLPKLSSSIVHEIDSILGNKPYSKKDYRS

In general, inhibition refers to the change of the read-out against control, counted positive when it falls. `CC1CCN(C(=O)CSc2nc3c(cnn3-c3ccccc3)c(=O)[nH]2)CC1`: the cell count in assay [1] is 472. The inhibition in assay [1] is 2.3% (inactive); in assay [3], 14.9% (inactive); in assay [7], 10.9% (inactive); in assay [8] it was 28.1% (inactive). Further, the inhibition of aggregation in assay [2] is -5.6% (inactive). Further, the nuclei count is 102% in assay [2] and 79.5% in assay [3]. Also, the fluorescence slope in assay [4] is -0.582 (inactive). Also, the NADPH fluorescence slope in assay [5] is -2.5e-05 (inactive). Moreover, the slope in assay [6] is 0.00596 (inactive).

Consider `CN(C)c1ccc(NC(=O)Cn2cc3c(n2)CCCC3)cc1`, for which the cell count in assay [1] worked out at 757. The inhibition is -11% (inactive) in assay [1], -27.2% (inactive) in assay [3], -2.34% (inactive) in assay [7] and -8.59% (inactive) in assay [8]. Besides, the inhibition of aggregation in assay [2] is 17.1% (inactive). In addition, the nuclei count in assay [2] was determined as 101%; in assay [3], 103%. Moreover, the fluorescence slope in assay [4] was -0.406 (inactive). The NADPH fluorescence slope in assay [5] was -4.3e-05 (inactive). Further, the slope in assay [6] was 0.00475 (inactive).

`[N-]=[N+]=CC(=O)CC(c1ccccc1)N1C(=O)c2ccccc2C1=O` (centres undefined): the cell count in assay [1] came to 229. For the same molecule, the inhibition in assay [1] was 0.5% (inactive); in assay [3] it was -39.5% (inactive); in assay [7], -5% (inactive); in assay [8] it was -29.5% (inactive). For the same molecule, the inhibition of aggregation in assay [2] is 10.4% (inactive). Moreover, the nuclei count in assay [2] was determined as 58.6%; in assay [3] it was 115%. Also, the fluorescence slope in assay [4] was -0.609 (inactive). In addition, the NADPH fluorescence slope in assay [5] is -2.1e-05 (inactive). Further, the slope in assay [6] is 0.00641 (inactive).

On to `Cc1cccc(N2CCN(C(=O)CCn3c(=S)[nH]c4cc5c(cc4c3=O)OCO5)CC2C)c1` (centres undefined), for which, in assay [1], the cell count was 488. The inhibition is 3% (inactive) in assay [1], -1.8% (inactive) in assay [3], 9.48% (inactive) in assay [7] and 38.2% (inactive) in assay [8]. In assay [2], the inhibition of aggregation is -4.6% (inactive). Further, the nuclei count was 112% in assay [2] and 97.2% in assay [3]. In assay [4], the fluorescence slope is -0.614 (inactive). In addition, in assay [5], the NADPH fluorescence slope was -2.6e-05 (inactive). In assay [6], the slope is 0.00669 (inactive).

Consider `COc1cc2c(cc1OC)CN(C(=O)CSc1nc3[nH]ncc3c(=O)n1-c1ccccc1)CC2`, for which, in assay [1], the cell count was 509. Further, the inhibition in assay [1] was -8.2% (inactive); in assay [3], -7.3% (inactive); in assay [7], 11% (inactive); in assay [8] it was 23.1% (inactive). Further, the inhibition of aggregation in assay [2] was -8.9% (inactive). Besides, the nuclei count was 86.9% in assay [2] and 87% in assay [3]. For the same molecule, the fluorescence slope in assay [4] was -0.492 (inactive). In addition, in assay [5], the NADPH fluorescence slope is -2.6e-05 (inactive). The slope in assay [6] was 0.00737 (inactive).

Regarding `Cc1[nH]c(C(=O)N2CCCCC2)c(C)c1C(=O)NC1CCCCC1`, the cell count in assay [1] is 425. Moreover, the inhibition in assay [1] was 0.5% (inactive); in assay [3] it was -49.8% (inactive); in assay [7], 5.02% (inactive); in assay [8] it was 4.54% (inactive). The inhibition of aggregation in assay [2] was 6.3% (inactive). In addition, the figures for the nuclei count in assay [2] and in assay [3] were 97.4% and 123%, respectively. For the same molecule, the fluorescence slope in assay [4] was -0.528 (inactive). The NADPH fluorescence slope in assay [5] was 2.6e-05 (inactive). For the same molecule, the slope in assay [6] is 0.00631 (inactive).

Take `O=C(NCC(c1cccnc1)N1CCN(c2ccc(F)cc2)CC1)c1ccc(F)cc1` (centres undefined): the cell count in assay [1] came out at 346. Further, the inhibition in assay [1] was 7.4% (inactive); in assay [3], -33.2% (inactive); in assay [7], 1.86% (inactive); in assay [8], 6.23% (inactive). For the same molecule, the inhibition of aggregation in assay [2] is -9.9% (inactive). Besides, the results for the nuclei count in assay [2] and in assay [3] were 84% and 96.5%, respectively. The fluorescence slope in assay [4] was -0.596 (inactive). Further, the NADPH fluorescence slope in assay [5] was -4.6e-05 (inactive). In addition, the slope in assay [6] was 0.00545 (inactive).

Take `O=C(O)C1CCCN1S(=O)(=O)c1ccc2ccccc2c1` (centres undefined): the cell count in assay [1] was found to be 609. Further, the inhibition in assay [1] was -3.4% (inactive); in assay [3], -83.6% (inactive); in assay [7], -1.98% (inactive); in assay [8] it was -11.3% (inactive). Also, in assay [2], the inhibition of aggregation is -2.3% (inactive). In addition, the nuclei count in assay [2] was 89.5%; in assay [3], 106%. Besides, in assay [4], the fluorescence slope was -0.627 (inactive). Moreover, the NADPH fluorescence slope in assay [5] was -2e-06 (inactive). For the same molecule, the slope in assay [6] was 0.00297 (inactive).

Take `CCS(=O)(=O)N1CCCC(C(=O)NCc2ccccc2Cl)C1` (centres undefined): the cell count in assay [1] was determined as 257. Besides, the inhibition in assay [1] is -1.9% (inactive); in assay [3] it was -15.6% (inactive); in assay [7], 3.16% (inactive); in assay [8] it was -6.49% (inactive). In addition, in assay [2], the inhibition of aggregation was -1.1% (inactive). Moreover, the nuclei count in assay [2] is 107%; in assay [3] it was 112%. The fluorescence slope in assay [4] is -0.608 (inactive). For the same molecule, in assay [5], the NADPH fluorescence slope is -1.9e-05 (inactive). For the same molecule, in assay [6], the slope was 0.00474 (inactive).

Regarding `Nc1sccc1C(=O)c1ccc(Cl)cc1`, the cell count in assay [1] is 403. Besides, the inhibition in assay [1] was 0% (inactive); in assay [3] it was -146% (inactive); in assay [7], 2.24% (inactive); in assay [8], 0.658% (inactive). Further, in assay [2], the inhibition of aggregation is 7.1% (inactive). For the same molecule, the nuclei count in assay [2] came out at 92%; in assay [3], 103%. In addition, in assay [4], the fluorescence slope was -0.44 (inactive). Besides, the NADPH fluorescence slope in assay [5] was -2.6e-05 (inactive). In addition, the slope in assay [6] was 0.00277 (inactive).

As to `COc1ccc(CCNC(=O)c2cc3sc(Cl)cc3n2C)cc1OC`, the cell count in assay [1] worked out at 611. Besides, the inhibition was 4.1% (inactive) in assay [1], 2.3% (inactive) in assay [3], -15.3% (inactive) in assay [7] and -18.8% (inactive) in assay [8]. In addition, in assay [2], the inhibition of aggregation was -8.1% (inactive). For the same molecule, the nuclei count in assay [2] amounted to 99.5%; in assay [3], 89%. In assay [4], the fluorescence slope is -0.626 (inactive). The NADPH fluorescence slope in assay [5] is -4e-05 (inactive). For the same molecule, in assay [6], the slope was 0.00715 (inactive).

Regarding `CCC(=O)Nc1ccc(NC(=O)c2cccc(OC)c2)nc1`, the cell count in assay [1] was 742. Besides, the inhibition in assay [1] was -7.5% (inactive); in assay [3], -92.8% (inactive); in assay [7] it was -60.4% (inactive); in assay [8] it was -106% (inactive). Further, the inhibition of aggregation in assay [2] was -5.7% (inactive). For the same molecule, the nuclei count in assay [2] amounted to 105%; in assay [3] it was 160%. The fluorescence slope in assay [4] was -0.465 (inactive). In assay [5], the NADPH fluorescence slope was 1.2e-05 (inactive). Moreover, in assay [6], the slope is 0.00556 (inactive).

Take `O=C(NCN1CCCCC1)c1cnccn1`: the cell count in assay [1] is 604. Moreover, the inhibition in assay [1] is -9.2% (inactive); in assay [3], -101% (inactive); in assay [7] it was 13.6% (inactive); in assay [8] it was 29% (inactive). The inhibition of aggregation in assay [2] was -3.4% (inactive). The nuclei count in assay [2] was found to be 102%; in assay [3], 115%. Further, the fluorescence slope in assay [4] was -0.425 (inactive). For the same molecule, the NADPH fluorescence slope in assay [5] is -8.7e-05 (inactive). Moreover, the slope in assay [6] is 0.00561 (inactive).

On to `Oc1cc(NCc2cccnc2)ccc1-c1nc2ccccc2o1`, for which the cell count in assay [1] was found to be 378. Also, the inhibition in assay [1] is 6.8% (inactive); in assay [3], -28.5% (inactive); in assay [7], -31.3% (inactive); in assay [8] it was -152% (inactive). Also, the inhibition of aggregation in assay [2] is -7.8% (inactive). Also, the nuclei count in assay [2] was 119%; in assay [3] it was 123%. The fluorescence slope in assay [4] was -0.46 (inactive). Besides, the NADPH fluorescence slope in assay [5] was 8.7e-06 (inactive). In assay [6], the slope is 0.00562 (inactive).
